# Pf growth 96h – inhibits malaria parasite growth, 96 h. P. falciparum luciferase reporter growth, 96 h. Potency, µM (series often up to 28.7 µM), usual class: inhibitors. 320,000 compounds, 6.9% hits
#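 Readout is luminescence from an integrated firefly luciferase in P. falciparum. Red cells, 2% hematocrit and 0.05% parasitemia final, were cultured with compound through two parasite generations (96 hours) at 37 C, 5% CO2.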
# Shiga inhibitor – Shiga toxin inhibition. Vero cells, Shiga toxin protein synthesis inhibition reporter. inhibition, % at 38.7 µM. 290,000 compounds, 9.2% hits. AID 2315; in the data active = inhibition mostly above about 28%, no sharp cut-off; inactive = mostly below about 43%
# Pf growth 48h – inhibits P. falciparum growth in the first generation, 48 h | P. falciparum luciferase growth in erythrocytes, 48 h | Potency, µM (titrated, usually from 28.7 µM), usual class: inhibitors | 310,000 compounds, 5.9% hits
#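 Luciferase-expressing P. falciparum in infected erythrocytes (2% hematocrit, 0.1% parasitemia final) in RPMI 1640/0.5% Albumax were exposed to compound for 48 hours at 37 C, 5% CO2; growth read as luminescence.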
# NS1 function inh – inhibitors of influenza NS1 protein function | AID 2326 | Potency, µM (titrated, usually from 46.1 µM) | 270,000 compounds, 0.4% hits; calls by dose curve; also: actives are rising curves; nearly all actives have a fitted effect of over 50% in size
#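 Growth recovery, yeast-based: influenza A NS1 expressed in S. cerevisiae causes slow growth, and suppressors are detected by OD600. The parent strain without NS1 is used as positive control.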
# SARS PLP yeast – inhibitors of SARS-CoV papain-like protease in yeast; S. cerevisiae expressing SARS-CoV PLpro, growth rescue; Potency, µM (doses to about 32.9 µM), actives largely listed as activators; 330,000 compounds, 0.19% hits; calls by dose curve; also: nearly all actives have a fitted effect of over 55% in size
# Cycloheximide cs – affects cycloheximide protein synthesis inhibition readout, counter-screen; cell reporter, cycloheximide protein synthesis inhibition counterscreen; max response, %; 300,000 compounds, 12% hits; in the data active = max response mostly above about 13%, no sharp cut-off; inactive = mostly below about 14%; also: read at 38.3 µM for the half of the compounds with a filed dose
# Numbers stand for hits; - = inactive; ? = inconclusive; . = no result given; [ ] = dose if it differs, or a comment. Rows were chosen to be rich in hits. Some 21% of all compounds tested hit in one or more screens of this group. Unless noted, calls follow the shape of the dose curve; as a rule, active = well fitted inhibition curve with a large enough effect; inconclusive = small, poorly fitted or top-dose-only effect, or another doubt; inactive = no such curve, though single readings can be large or run the other way.
SMILES,Pf growth 96h,Shiga inhibitor,Pf growth 48h,NS1 function inh,SARS PLP yeast,Cycloheximide cs
O=C1CCCC(O)=C1C=Nc1cccc(C(F)(F)F)c1,-[5.75 µM],-,-,.,-,-
COc1ccc(C2C(C(=O)OCC3CCCO3)=C(C)NC3=C2C(=O)CC(c2ccco2)C3)cc1O (stereo not given),10µM,-,?,-,-,-
CC(=O)c1ccccc1NC(=O)CSc1nnc2ccccn12,-,-,.,-,-,-
Clc1ccc(Nc2ncnc3ccc(Br)cc23)cc1,4.1µM,-,7.4µM,-,-,-
CCCSc1ccc2nc(-c3ccccc3)cn2c1,-,-,-,-,-,-
O=C(Nc1ccc2cn[nH]c2c1)c1ccccc1F,-,40,-,-,-,60
CCn1c(/C=C/N(C)c2ccccc2)[n+](CC)c2ccc(Cl)cc21,0.131µM,-,0.738µM,-,-,-
COC(=O)COc1ccc(-c2nccc(-c3ccccn3)n2)cc1,?,-,?,-,-,-
CSc1ncc(Cl)c(C(=O)Nc2c(C)cccc2C)n1,4.15µM,-,-,-,-,-
O=C(CCCN1CCC(NC(=O)c2ccccc2)CC1)c1ccc(Cl)cc1,-,-,?,-,-,-
CN(C(=O)c1cc2c(=O)n3ccccc3nc2n1C)C1CCCCC1,-,105,-,-,-,62
COc1ccc(C2CC(=O)Oc3c(C(CCN4CCCC(C)C4)c4ccc(N(C)C)cc4)c(OC)cc(OC)c32)cc1 (stereo not given),?,-,?,-,-,-
CCN1CCN(c2ccc(S(=O)(=O)N3CCCCC3)cc2NC(=O)COc2ccc(F)cc2Cl)CC1,?,-,7.4µM,-,-,-
O=C(NCC1CCCO1)c1cc2ccccc2oc1=O (stereo not given),-,96,-,-,-,37
CC(C)c1cc(N=NC(N)=O)cc(C(C)C)c1O,?,-,-,-,-,-
Cc1cc(C(=O)OCC(=O)Nc2ccccc2)c(C)o1,-,-,-,-,-,-
CC(=O)c1c(C)[nH]c(C(=O)COC(=O)COc2ccccc2F)c1C,?,.,?,.,-,.
CCOc1ccc(C(=O)Nc2nc(C)c(C(=O)OC)s2)cc1,-,51.3,-,-,-,34.9
CCCCOc1ccc(-c2[nH]ncc2C=O)cc1,?,116.7,-,.,-,37.2
Clc1ccc(CSCCc2ccncc2)cc1Cl,.,.,.,-,.,.
CC(C)NC(=O)CCCN1C(=O)c2ccccc2Sc2ncccc21,0.262µM,-,-,-,-,-
Cc1onc(-c2c(F)cccc2Cl)c1C(=O)N=C(N)N1CC(C)OC(C)C1 (stereo not given),10.4µM,-,?,-,-,-
c1ccc(CNc2ccc3ccccc3n2)nc1,.,-,-,-,-,30
COc1ccc(-c2ccc(SCC(=O)NC3CCCCC3)nn2)cc1,-,-,-,-,-,-
COC(=O)C1=C(C)NC(=O)/C1=C\c1cc(C)n(-c2ccccc2)c1C,?,102.1,-,.,-,34.7
SMILES,Pf growth 96h,Shiga inhibitor,Pf growth 48h,NS1 function inh,SARS PLP yeast,Cycloheximide cs
CCCCn1c(N)c(N(C)C(=O)C2CC(=O)N(Cc3ccco3)C2)c(=O)[nH]c1=O (stereo not given),.,.,.,.,-,.
O=C(Nc1ccc(N2CCN(C(=O)c3ccco3)CC2)c(Cl)c1)c1cc2ccccc2o1,-,-,2.94µM,-,-,22.9
COc1ccccc1NC(=O)Nc1nc(CC(=O)NCc2ccccn2)cs1,-,.,-,.,-,.
CCOC1=NN(c2ccccc2)C(=O)/C1=C\N(C)C,-,-,-,.,-,-
COc1cc(C2CC(=O)Oc3c(C(CCN4CCN(c5ccccc5)CC4)c4ccc(N(C)C)cc4)c(OC)cc(OC)c32)cc(OC)c1OC (stereo not given),4.15µM,-,4.15µM,-,-,-
COc1ccc(C(=O)N2CCN(c3nc4cc(C)ccc4cc3C#N)CC2)c(OC)c1,-,-,2.1µM,-,-,-
Cc1nc([N+](=O)[O-])c(SCC(O)CCl)n1Cc1ccc(Cl)cc1 (stereo not given),-,-,-,-,-,-
Cc1nc(N)sc1C(=O)N/N=C/c1c[nH]c2ccccc12,-,-,.,-,-,21
O=C(NCc1ccccn1)c1cc(-c2ccccc2Cl)nc2ccccc12,?,-,9.3µM,-,-,-
Cc1ccc(SCCNC(=O)c2ccccc2F)cc1,?,-,-,-,-,13.3
O=C(Nc1ccc(-c2nnco2)cc1)c1ccccc1,-,68,-,-,-,14
Nc1ccccc1SCc1c(Cl)cccc1Cl,-,-,-,-,-,-
Cc1cc(C)cc(N(CC(=O)NCCSCc2ccccc2)S(C)(=O)=O)c1,-,-,-,-,-,-
CC(C)(C)n1nnnc1C(c1ccc(C(F)(F)F)cc1)N(Cc1ccccc1)Cc1ccco1 (stereo not given),-,-,?,-,-,-
S=C(Nc1ccccc1Cl)N(Cc1cccnc1)Cc1ccco1,?,-,4.15µM,-,-,-
Cc1nn(Cc2ccccc2)c(Cl)c1C(=O)OCC#N,-,-,-,.,-,-
CC(NC(=O)[C@@H](NC(=O)[C@@H]1Cc2ccccc2CN1)C(C)C)c1ccccc1 (stereo not given in full),-,-,-,-,-,-
Cc1ccc(C)c(N2CCN(C3CCCCC3NS(=O)(=O)c3ccccc3)CC2)c1 (stereo not given),11.7µM,-,?,-,.,-
CC(C)n1nccc1N(Cc1ccc(Br)cc1)S(=O)(=O)c1ccccc1,5.22µM,-,13.1µM,-,-,-
CC(=O)Nc1cc(C(F)(F)F)ccc1N1CCOCC1,.,-,-,-,.,-
CC(=O)NC(=S)NNC(=O)COc1ccc(Br)cc1,-,-,-,.,-,21
Cc1cccc(OCC(=O)OCC(=O)N2CCCc3ccccc32)c1C,-,.,?,.,-,.
COc1ccccc1N1CCN(C(=O)c2cn(Cc3ccccc3)nc2-c2cccnc2)CC1,9.3µM,.,?,.,-,.
C[C@H](CO)N1C[C@H](C)[C@@H](CN(C)Cc2ccccc2)Oc2ccc(NC(=O)CCCCCC(=O)Nc3ccccc3N)cc2C1=O,.,.,.,.,-,.
CCS(=O)(=O)c1nc(S(=O)(=O)c2ccc(Cl)cc2)c(NCc2ccco2)s1,?,-,?,-,-,-
SMILES,Pf growth 96h,Shiga inhibitor,Pf growth 48h,NS1 function inh,SARS PLP yeast,Cycloheximide cs
COc1ccc(-c2c(C3C4C=CCC(C)C4C(=O)N3Cc3ccccc3)ccc3ccccc23)cc1 (stereo not given),.,-,.,.,.,-
O=C(NCC(c1ccc(F)cc1)N1CCOCC1)c1nn(-c2ccccc2)c(=O)c2ccccc12 (stereo not given),?,.,9.3µM,.,-,.
O=C(NCC1CC1)Nc1cccc(C(F)(F)F)c1,-,-,-,-,-,-
Cc1ccsc1/C=N/NC(=O)c1ccncc1,-,-,?,.,-,-
Cn1c(=NC(=O)CS(=O)(=O)c2ccccc2)sc2cc([N+](=O)[O-])ccc21,?,.,12µM,.,-,.
Cc1cc(/C=C(\C#N)C(=O)N2CCOCC2)c(C)n1C1CCCC1,-,-,-,-,-,26
COC(=O)Cc1ccc(NC(=S)NCc2cccc(OC)c2)cc1,?,-,-,-,-,-

# Compound activity deposited in PubChem BioAssay by National Center for Advancing Translational Sciences (NCATS).
